The whole screen tested about 16,000 compounds, of which about 5,800 (36%) were called active. Not shown: some 23% with an inconclusive outcome. This is one part of the list. Values without a mark were called inactive. Calls come from the whole dose curve; as a rule, active = well fitted curve in the direction sought with a large enough effect; inconclusive = small, poorly fitted or top-dose-only effect, or effect the other way; inactive = no such curve, though single readings can be large or run the other way.
Target: Cytochrome P450 2C19 (Homo sapiens) (UniProt P33261)
Sequence (P33261 whole entry, looked up): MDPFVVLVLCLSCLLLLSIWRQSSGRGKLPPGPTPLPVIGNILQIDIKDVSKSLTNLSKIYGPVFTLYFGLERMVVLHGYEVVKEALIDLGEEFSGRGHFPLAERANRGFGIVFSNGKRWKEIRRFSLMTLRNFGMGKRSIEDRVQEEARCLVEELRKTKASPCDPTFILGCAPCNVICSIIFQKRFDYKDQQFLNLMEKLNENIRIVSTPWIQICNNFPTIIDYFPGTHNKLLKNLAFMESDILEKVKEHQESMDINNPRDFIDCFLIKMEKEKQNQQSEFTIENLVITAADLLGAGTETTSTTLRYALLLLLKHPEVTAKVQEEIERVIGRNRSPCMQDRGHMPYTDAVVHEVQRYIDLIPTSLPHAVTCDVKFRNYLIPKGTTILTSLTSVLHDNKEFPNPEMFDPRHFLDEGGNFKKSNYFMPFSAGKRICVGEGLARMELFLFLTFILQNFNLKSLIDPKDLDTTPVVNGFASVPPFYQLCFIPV
Assay: Cytochrome panel assay with activity outcomes
Settings: recombinant CYP, pro-luciferin dealkylation, luminescence, p450-cyp2c19; series mostly up to 57.1 µM; activity, negative = inhibition: at the top concentration
% is set by controls: 0 for no effect and ±100 for the full control effect.

Compound | activity, negative = inhibition | AC50
CC(C)=CCC/C(C)=C/CO/N=C1/C[C@@H](O)[C@@H](O)[C@@H]2[C@@H]3C(=O)N(C4CCCCC4)C(=O)[C@H]3CC[C@H]12 | -23.1% [at 11.4 µM] | –
Cc1nnc(SCC(=O)NCC2CCCCC2)n(N)c1=O | 14.4% | –
CC(=O)OC[C@@H]1O[C@@H](O/N=C2/C[C@@H](O)[C@@H](O)[C@@H]3[C@@H]4C(=O)N(C[C@@H]5CCCO5)C(=O)[C@H]4CC[C@@H]23)[C@H](OC(C)=O)[C@H](OC(C)=O)[C@@H]1OC(C)=O | 3.68% [at 11.4 µM] | –
COc1ccc2c(c1)-c1c(sn(-c3ccc(OC)c(OC)c3)c1=S)C(C)(C)N2 | – | 6.31 µM (active)
Cc1ccc(C(=O)NNC(=O)CSc2nnc(-c3ccncc3)n2-c2ccc(C)cc2)cc1 | – | 5.62 µM (active)
O=C(/C=C/c1cccc([N+](=O)[O-])c1)NCCN1CCOCC1 | -22.3% | –
CN(C)Cc1ccccc1-c1ccc2ncnc(N(C)C)c2c1 | -8.91% | –
N#CCCn1c(=O)c(-c2ccc(Cl)cc2)nc2cnc(Oc3cccc(Cl)c3)nc21 | -6.9% | –
O=C(Nc1ccc2c(c1)OCCO2)c1cccc2nc3ccccc3nc12 | – | 4.47 µM (active)
COc1ccccc1CN1CCCC2(CCNCC2)C1 | -24.4% | –
COCCN(C(=O)C(C)C)c1nnc(-c2ccc(C)cc2)s1 | – | 7.94 µM (active)
COc1ccc(O)c(/C=N/NC(=O)c2ccc(OCc3cccc(Br)c3)cc2)c1 | -4.51% | –
NCCCCCc1nnc(SCc2ccccc2Cl)o1 | – | 4.47 µM (active)
COC(=O)c1sc2ccccc2c1-n1cccc1C(=O)C(=O)Nc1ccc(Cl)cc1 | – | 5.01 µM (active)
N#C/C(=C\c1cccs1)C(=O)NCC1CCCO1 (configuration not stated) | – | inactive
COc1ccc(/C=N/NC(N)=S)cc1OC(=O)c1cccc2ccccc12 | – | 2 µM (active)
CC(=O)ON(C(C)=O)S(=O)(=O)c1ccc(Cl)cc1 | 7.43% | –
O=C(c1ccco1)N1CCC2(CCCN(c3ccccc3)C2)CC1 | -4.32% | –
Cc1ccccc1Cn1cc(NC(=O)CSc2nc3c(c(C(F)(F)F)n2)CCc2ccccc2-3)cn1 | – | 3.98 µM (active)
O=C(CCc1ccccc1)NCc1cccnc1 | – | 25.1 µM (active)
C/C(CCC(=O)OC[C@@H]1O[C@H](C#Cc2ccccc2)C=C[C@@H]1Oc1ccc(C)cc1)=N/OC[C@@H](O)COCc1ccco1 | -32.2% [at 11.4 µM] | –
Cc1nc(NCc2ccco2)c2c3c(sc2n1)CCC3 | – | 10 µM (active)
CCS(=O)(=O)N1CCC(C(=O)NCC2CCCO2)CC1 (configuration not stated) | -8.97% | –

Compound | activity, negative = inhibition | AC50
CCOC(=O)c1sc(=S)n(-c2cccc(C(F)(F)F)c2)c1SC | – | 1.26 µM (active)
C[C@@H](C(=O)Nc1ccc2ccccc2c1)[C@H]1C[C@]1(C)[C@H](NC(=O)Oc1ccc(F)cc1)c1ccccc1 | -37.1% | –
CC(=O)N[C@H](Cc1ccc(O)cc1)C(=O)O | -9.65% [at 11.4 µM] | –
CC1Cc2ccccc2N1C(=O)C1CCCCN1S(=O)(=O)c1ccccc1 (configuration not stated) | – | 2.24 µM (active)
COc1ccc(OC)c2c(=S)c3ccccc3[nH]c12 | -15% | –
Clc1ccc(C(c2nnnn2C2CCCC2)N2CCN(Cc3ccncc3)CC2)cc1 (configuration not stated) | – | 0.224 µM (active)
c1ccc(-c2noc(CSc3nnnn3C3CCCCC3)n2)cc1 | – | 1.26 µM (active)
Cc1cc2cc(CNC(=O)CC(C)C)ccc2n1C | – | 11.2 µM (active)
Nc1ccc2c3c(cccc13)C(=O)NC2=O | 22.5% | –
COc1ccc(C(=O)NNC(=O)Cc2ccc(-c3ccccc3)cc2)cc1OC | -4.13% | –
CCNc1ncc2nc(-c3cn(C)c4ccccc34)c(=O)n(C)c2n1 | -18.4% | –
O=S(=O)(CC(O)COc1ccccc1Cl)c1ccccc1 (configuration not stated) | – | 7.08 µM (active)
COC(=O)c1ccc(N2CCN(CC(=O)c3ccc(-c4ccccc4)cc3)CC2)c([N+](=O)[O-])c1 | – | 5.01 µM (active)
O=C1NC(c2cccc([N+](=O)[O-])c2)=CCN1c1ccccc1O | – | 6.31 µM (active)
CC(C)NC(=O)/C(=N\O)c1ccccc1 | 5.05% | –
Cc1cnc(CNc2ncnc3ccc(-c4ccc(N(C)C)cc4)cc23)cn1 | – | 15.8 µM (active)
COc1ccc(CNC(=O)/C=C/c2ccc(OCCCF)cc2)cc1 | -15.5% | –
COCCCNC(=O)C1CC(=O)N(CCc2ccc(OC)c(OC)c2)C1 (configuration not stated) | -23.4% | –
Cc1ccc(-n2cc(C(=O)c3ccc4ccccc4c3O)cn2)cc1 | -25% | –
COc1cccc(-c2cncnc2NCc2ccccc2OC)c1 | – | 2 µM (active)
O=C(O)CCNc1ncnc2nc[nH]c12 | 35.9% [at 11.4 µM] | –
CC(C)=C1C(=O)NN(c2ccc(F)c(Cl)c2)C1=O | -21.5% | –
CCCCCCCCCCCC1=C(O)C(=O)C=C(O)C1=O | -15.3% | –

Compound | activity, negative = inhibition | AC50
COc1ccc(OCCNS(=O)(=O)c2ccc3oc4ccccc4c3c2)cc1 | – | 2.24 µM (active)
COc1ccccc1-c1nc(NCCNC(C)=O)c2ccccc2n1 | -0.29% | –
COCC(C)NCc1cccc(C)c1 (configuration not stated) | -18% | –
COc1ccc(COC(=O)N/N=C2/C[C@@H](O)[C@@H](O)[C@@H]3[C@@H]4C(=O)N(c5cccc(Oc6ccccc6)c5)C(=O)[C@H]4CC[C@@H]23)cc1 | 20.4% [at 11.4 µM] | –
COC(=O)c1ccc(CCc2cc(O)ccc2O)cc1 | – | 3.16 µM (active)
CCc1ccc(CSc2nccn2-c2ccccc2)cc1 | – | 1.58 µM (active)
Cc1nn(Cc2ccc(Cl)cc2)c(C)c1NC(=O)CSc1nc2c(c(C(F)(F)F)n1)CCc1ccccc1-2 | – | 2.82 µM (active)
COc1ccccc1C(=O)NCCn1cc(SCC(=O)Nc2nnc(C)s2)c2ccccc21 | – | 8.91 µM (active)
CCOc1ccccc1NC(=O)C(=O)NCC1CCCN1CC (configuration not stated) | -28.1% | –
CCOc1ncccc1C(=O)OCC(=O)Nc1cc(C)ccc1C | – | 5.01 µM (active)
CC(C)(C)C(=O)NNC(=O)CCCOc1ccc(Cl)cc1Cl | – | 11.2 µM (active)
COc1ccc(COC(=O)N/N=C2/C[C@@H](O)[C@@H](O)[C@@H]3[C@@H]4C(=O)N(c5cccc(Oc6ccccc6)c5)C(=O)[C@H]4CC[C@H]23)cc1 | -11% [at 11.4 µM] | –
Cc1ccc(C2CC(C(F)(F)F)n3nc(C(=O)NCCN4CCOCC4)cc3N2)cc1 (configuration not stated) | -29.1% | –
O=C(Nc1ccc(Cl)cc1)OCCn1nnnc1C(c1ccccc1Cl)N1CCOCC1 (configuration not stated) | – | 3.98 µM (active)
CCNc1ncc2nc(-c3cc(F)cc(F)c3)c(=O)n(C[C@H]3CCCO3)c2n1 | -29.6% | –
O=C(O)CONC(=O)c1cc(OCC(F)(F)F)ccc1OCC(F)(F)F | 14.7% | –
COC(=O)C1Cc2c([nH]c3ccccc23)CN1 (configuration not stated) | – | 3.98 µM (active)
O=C(O)CNC(=O)c1ccccc1O | 26.9% [at 11.4 µM] | –
c1ccc(N2CCN(CCCOc3ccc4c(c3)OCO4)CC2)cc1 | – | 5.01 µM (active)
CS(=O)(=O)Nc1cccc(-c2nc(NCCN3CCOCC3)c3ccccc3n2)c1 | -15.4% | –
Cn1cccc1C(=O)N1CCC[C@@]2(CCN(c3ccncc3)C2)C1 | – | 6.31 µM (active)
Nc1nc(C(=O)O)c(N=Nc2ccccc2)c(=O)[nH]1 | -7.57% [at 11.4 µM] | –
CCOC(=O)C(C)Sc1ncc(OC)c(Sc2ccc(Cl)cc2)n1 (configuration not stated) | – | 3.55 µM (active)

Compound | activity, negative = inhibition | AC50
Cc1ccccc1-c1cc(NCc2cccnc2)ncn1 | – | 10 µM (active)
O=C(NCc1ccco1)c1ccccc1NS(=O)(=O)c1ccc(Br)s1 | – | 1.58 µM (active)
CO[C@H]1COC(=O)C/C=C\[C@H](C)[C@@H](NS(=O)(=O)c2ccc(C)cc2)COC(=O)CCC[C@@H]1C | -36% [at 11.4 µM] | –
COc1ncc2nc(-c3cn(C)c4ccccc34)c(=O)n(CCC#N)c2n1 | 4.22% | –
C[N+](C)(C)CCCCCCCCCC[N+](C)(C)C | 35% | –
COc1cccc(Nc2ncc3nc(-c4ccc(F)cc4)c(=O)n(CCC#N)c3n2)c1 | -41.5% | –
Nn1nnc2ccccc21 | -11.1% | –
O=C(Cc1ccccc1)NCCSCc1ccc(Cl)cc1 | – | 2.24 µM (active)
O=C1C2Sc3[nH]c(=O)sc3C(c3ccccc3)C2C(=O)N1c1ccc(Cl)cc1 (configuration not stated) | – | 2.82 µM (active)
Clc1ccccc1C(Nc1cnccn1)Nc1cnccn1 | 12% [at 11.4 µM] | –
O=C(CCCC(=O)OCC(=O)c1ccc(Cl)cc1Cl)Nc1cc(C(F)(F)F)ccc1Cl | – | 8.91 µM (active)
CC(=O)NCCn1c(SCC(=O)NCc2ccco2)nc2ccccc2c1=O | – | 1.12 µM (active)
COc1ccc(NC(=O)C2CCN(C(=O)c3cccs3)CC2)c(OC)c1 | -6.18% | –
Cc1cccc(OCCn2c(S(=O)(=O)O)nc3ccccc32)c1 | -37.5% | –
O=C(N[C@@H](Cc1ccccc1)C(=O)CCl)OCc1ccccc1 | – | 5.01 µM (active)
Cc1cc2c(c(=O)o1)[C@H](O)[C@H]1O[C@@H]1C2=O | -43.4% [at 11.4 µM] | –
O=C(c1cccc(C(F)(F)F)c1)N1CCC(O)(CS(=O)(=O)Cc2ccccc2)CC1 | – | 22.4 µM (active)
CCc1ccccc1N1C(=O)c2cccc3c(N4CCOCC4)c([N+](=O)[O-])cc(c23)C1=O | – | 3.98 µM (active)
COC(=O)c1c(C)nc2ccccc2c1C(=O)O | 3.75% | –
O=C(c1ccc(F)cc1)C1CCN(CCCCc2ccccc2)CC1 | -26% | –
CC(=O)COC(=O)CCc1nc2ccccc2[nH]c1=O | – | 11.2 µM (active)
O=C(Nc1nnc(C2CC2)s1)C1Cc2ccccc2CN1S(=O)(=O)c1ccccc1F (configuration not stated) | – | 0.0282 µM (active)
Cc1ccc(C(=O)C(OC(=O)COc2ccccc2C)c2ccccc2)cc1 (configuration not stated) | – | 7.08 µM (active)

From PubChem BioAssay AID1851 (National Center for Advancing Translational Sciences (NCATS), 2009)
